Shown are actives, neighbours in structure and some others; about 3.7% of the full set was active somewhere.
PfHsp90 set2 – growth inhibition of yeast expressing Plasmodium Hsp90; inhibition, % at 9.4 µM; S. cerevisiae expressing PfHsp90, BacTiter-Glo ATP, 48 h; yeast lacking PDR1 and PDR3 efflux regulators; AID 504621; 0.32% of 310,000 active;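 active means every replicate shows inhibition above about 80%, whatever the replicate mean, limit read from the data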
tim23-1 inh – inhibits growth of tim23-1 mutant yeast. S. cerevisiae tim23-1 growth, BacTiter-Glo luminescence, 24 h. inhibition, % at 20 µM. 1.3% of 330,000 active. AID 463212;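 active means growth inhibition of the mutant yeast at or above 50%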;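 further: temperature-sensitive mutant grown at 25 °C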
TIM10 inh – TIM10 yeast growth inhibition | S. cerevisiae TIM10 strain growth, BacTiter-Glo luminescence, 24 h | inhibition, % at 10 µM | 1.4% of 330,000 active;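 active means inhibition of 40% or more at the single tested concentration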;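 further: wild-type TIM10 isogenic control strain grown at permissive 25 °C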
tim10-1 inh – tim10-1 yeast growth inhibition; S. cerevisiae tim10-1 ts strain growth, BacTiter-Glo, 24 h; inhibition, % at 20 µM; 2.2% of 330,000 active; AID 463190;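 active means inhibition of at least 40%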;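 further: mutant grown at 25 °C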
NLRP3 yeast inh – blocks the NALP3 inflammasome reconstituted in yeast; Yeast reconstituted NLRP3/ASC/caspase-1, beta-gal luminescence, 24 h; inhibition, % at 10 µM; 0.39% of 330,000 active; AID 2825;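 active means inhibition of 50% or more; inactive means inhibition below 50%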
tim10 confirm – confirmation of TIM10 yeast growth inhibitors; shares compounds with TIM10 inh; S. cerevisiae tim10 strain growth, BacTiter-Glo luminescence, 24 h; inhibition, % at 10 µM; 63% of 4,600 active;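 active means inhibition of yeast growth at or above a set limit in either of two replicates at 10 µM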; further: this counterscreen used the strain with wild-type TIM10
Numbers stand for hits; n = inactive; x = no result given.

SMILES	PfHsp90 set2	tim23-1 inh	TIM10 inh	tim10-1 inh	NLRP3 yeast inh	tim10 confirm
CC1(C(=O)N2CC3(CC(c4cccc(NC(=O)CC(c5ccccc5)c5ccccc5)c4)=NO3)C[C@@H]2C(N)=O)CC1 (stereo partly drawn)	n	n	96	n	n	n
CC(C)CNc1nnnc2c1sc1nc(N3CCOCC3)c3c(c12)CC(C)(C)SC3	n	n	40	n	n	n
Cc1ccc(OCCNC(=O)c2cccc(S(=O)(=O)NCc3ccccc3)c2)cc1	x	n	59	n	n	n
CCc1cc2c(=O)c(-c3nc4ccccc4[nH]3)coc2cc1OC(=O)N1CCOCC1	n	n	57.2	n	n	62.4
COc1ccc(N2Cc3ccccc3C2=O)cc1	n	n	n	n	n	x
NNC(=S)Nc1ccc(C(F)(F)F)cc1Cl	n	n	44	n	n	n
O=C(Nc1cccc(-n2cnnn2)c1)c1cnccc1Cl	n	n	n	n	n	x
O=C(COC(=O)c1ccccc1)Nc1ccccc1N1CCOCC1	n	n	n	n	n	x
Cc1c(Cl)c([N+](=O)[O-])nn1CC(=O)N1CCN(C23CC4CC(CC(C4)C2)C3)CC1	n	n	n	n	n	x
CC(=O)Nc1ccc(S(=O)(=O)N2CCN(c3ncccn3)CC2)cc1	n	n	n	n	n	x
CCCCOC(=O)c1ccc(NC(=S)NC(=O)c2ccco2)cc1	n	n	n	n	n	x
Cc1ccc2cc(CCNC(=O)c3cc4ccccc4o3)c(=O)[nH]c2c1C	n	n	58	n	n	32
Cc1[nH]n(S(=O)(=O)Cc2ccccc2)c(=O)c1N=Nc1ccccc1Cl	n	n	41	n	n	n
CC(C)(C)C(=O)O/N=C1/C(=O)N(c2ccccc2)c2ccccc21	x	n	52	n	n	61
CCCN1CCN(C2CCCCC2NS(=O)(=O)c2ccccc2)CC1 (stereo not drawn)	n	n	n	n	n	x
Cc1ccc(NC(=O)C/C(N)=N/OC(=O)Nc2cccc(Cl)c2)cc1	n	n	40.3	n	n	n
Cc1ccc(C23CC4CC(CC(C(=O)NC(C)C)(C4)C2)C3)cc1	n	n	44	n	n	n
CCOC(=O)c1ccc2c(c1)nc(SCc1cn3ccsc3n1)n2CC	n	n	44	n	n	34
NC(=O)C1CCN(CC(=O)Nc2ccc3c(c2)OCCO3)CC1	n	n	n	n	n	x
O=c1oc(-c2ccccc2)nc2sc3c(c12)CCC3	n	n	42	n	n	n
O=C(CCCOc1ccc(Cl)cc1Cl)N/N=C/c1ccccc1O	n	n	41	n	n	40
Cc1ccc2nc(N(CCCN(C)C)C(=O)c3ccc4ncsc4c3)sc2c1	n	n	n	n	n	x
O=C(COC(=O)c1cc[n+]([O-])cc1)NCc1ccccc1Cl	n	n	n	n	n	x
c1ccc2cc(CSCc3nc4ccccc4[nH]3)ccc2c1	n	n	53	n	n	n
CN(C)c1ccc(N=Nc2ccccc2C(=O)OCC(=O)N2CCCCCC2)cc1	n	n	40	n	n	n
SMILES	PfHsp90 set2	tim23-1 inh	TIM10 inh	tim10-1 inh	NLRP3 yeast inh	tim10 confirm
COc1ccc(C(=S)N2CCOCC2)cc1OC(=O)c1cccc([N+](=O)[O-])c1	n	n	41	n	n	n
CC(=O)c1ccc2c(c1)Nc1ccccc1S2	n	n	88	n	n	n
COc1ccc(NC(=O)Cc2nnc(SCC(=O)c3ccc(F)cc3)n2C)cc1	n	n	n	n	n	x
O=c1cc(CN2CCN(Cc3ccccc3)CC2)c2cc(O)ccc2o1	n	n	n	n	n	x
O=c1c2cc(N3CCOCC3)ccc2[nH]c(=S)n1Cc1ccc(Cl)cc1	n	n	n	n	n	x
CCOc1ccc(NC2c3ccccc3C(=O)N2Cc2ccc3c(c2)OCO3)cc1 (stereo not drawn)	n	n	n	n	n	x
Brc1cc(-c2ccccc2)nc(-c2ccccc2)n1	x	n	n	n	n	x
O=C(CNC(=O)c1ccccc1)NCCCSc1ccccc1	n	n	n	n	n	x
CCCCc1ccc(NC(=S)NCCc2ccc(F)cc2)cc1	x	n	42	n	n	n
Cc1cc(NC(=O)C(C)Oc2ccc(Cl)cc2Cl)no1 (stereo not drawn)	n	n	n	n	n	x
Cc1ccc(S(=O)(=O)N[C@@H](CC(C)C)C(=O)N2CCC(C(=O)N[C@H](C(=O)O)C(C)C)CC2)cc1	n	n	n	n	n	x
CCC(=O)Nc1ccc(C(=O)OCc2ccccc2Cl)cc1	n	n	58	n	n	48
CCOC(=O)N1CCC(N2CCN(CCC(C)C)C(CCO)C2)CC1 (stereo not drawn)	x	n	n	n	n	x
COc1ccc(OC)c(NC(=O)[C@@]2(CC(=O)O)CC(/C=C/c3ccccc3)=NO2)c1	n	n	n	n	n	x
O=c1c2cc(F)ccc2sn1-c1ccc(F)cc1	n	n	47	n	n	57
CC(C)OCCCn1c(-c2ccco2)nc2nc3ccccc3nc21	x	n	n	n	n	x
O=C(Nn1c(C2CCC2)nc2ccccc2c1=O)c1cccs1	n	n	n	n	n	x
Cc1ccccc1N1CCN(C(=O)c2ccc(Oc3ccc(C(F)(F)F)cn3)cc2)CC1	n	n	47	n	n	43
CCc1ccc(C(=O)NC(CCSC)C(=O)OC)cc1 (stereo not drawn)	n	n	n	n	n	x
CCOC(=O)C1=C(C)N(CCCC(=O)O)C(=O)NC1c1ccccc1OS(=O)(=O)c1ccccc1[N+](=O)[O-] (stereo not drawn)	n	n	97	n	n	n
CC1=NN(/C(=N\c2nnc(C)s2)Nc2ccc(C(C)(C)C)cc2)[C@H](c2ccc(C)cc2)S1	n	n	52	n	n	n
Cc1[nH]cnc1C(=O)N/N=C/c1ccc([N+](=O)[O-])s1	n	n	n	n	n	x
CC(C)N(Cc1nc(-c2ccccc2)no1)C(=O)C(Cl)(Cl)Cl	x	n	40.9	n	n	n
COc1ccc(C2/C=C\CN(S(=O)(=O)c3ccc(C)cc3)CC(=O)N2Cc2cccc(F)c2)cc1 (stereo not drawn)	n	n	n	n	x	x
O=C(N/N=C/c1c(O)ccc2ccccc12)c1cccnc1	n	n	42	n	n	37
CCC1CCCCN1C(=S)NC(=O)c1cccs1 (stereo not drawn)	n	n	n	n	n	x
Cc1ccc(NC(=O)CN(C)C(=O)COC(=O)CNS(=O)(=O)c2ccc(F)c(F)c2F)cc1	n	n	n	n	n	x
CSCCC(NC(=O)c1ccco1)C(=O)NCC(c1ccccc1)N(C)C (stereo not drawn)	n	n	n	n	n	x
COc1ccc(N2C(=O)C3C4c5ccccc5C(C=Nc5ccc(C)cc5C)(c5ccccc54)C3C2=O)cc1 (stereo not drawn)	n	n	53.5	n	n	45.0
Oc1ccccc1CN1CCN(C(O)(c2ccccc2)c2ccccc2)CC1	n	n	43	n	n	52

Screens: PubChem, several laboratories
